Our source for the composite z-score and z-score values is PubChem BioAssay.

Test [1] relates to Plasmodium falciparum Sir2 (PF13_0152, Sir2A). The experiment in a line: Plasmodium falciparum Sir2A binding compounds – biochemical, small-molecule microarray, 635 nm fluorescence, primary screen (AID 1098).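 Note: score merges spot fluorescence intensity with its signal-to-noise ratio.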 The following applies: fluorescence 635 nm, higher = more signal.
Test [2] can be described thus: probe aDKK1 binding to arrayed compounds – biochemical, biotinylated probe, 635/667 nm fluorescence, primary screen (AID 1099).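 Note: score merges 667nm spot fluorescence with signal to noise across triplicate slides.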 Conditions: small-molecule microarray, higher = more signal.
A short description of test [3]: probe aCHRDL2 binding to arrayed compounds – biochemical, biotinylated probe, 635/667 nm fluorescence, primary screen (AID 1100). Conditions: small-molecule microarray, higher = more signal.
The nature of test [4]: change in splice reporter luminescence, either direction, cell-based, HEK293, spliceosome inhibition project, primary screen (AID 1101).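 Note: HEK293 cells carrying a splicing-competent luciferase reporter gene; test concentration not given here.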 The following applies: HEK293 splicing luciferase reporter, 24 h, higher = more signal, called active from +8 up or from −8 down.
In test [5] the target is Fibroblast growth factor 10 (Homo sapiens) (UniProt O15520). Kind of test: compounds binding fibroblast growth factor 10 – biochemical, small-molecule microarray, 635 nm fluorescence, primary screen (AID 1102). Conditions: FGF10 binding, fluorescence 635 nm, higher = more signal.
Test [6] deals with glycogen synthase kinase-3 (GSK3A per assay name; protocol says GSK3B). Kind of test: compounds binding glycogen synthase kinase-3 – biochemical, small-molecule microarray, 635 nm fluorescence, GSK3A, primary screen (AID 1103). Note: the record names both GSK3A and GSK3B. Conditions: fluorescence 635 nm, higher = more signal.
The target of test [7] is Epidermal growth factor receptor (Homo sapiens) (UniProt P00533). Kind of test: compounds binding epidermal growth factor receptor – biochemical, small-molecule microarray, 635 nm fluorescence, primary screen (AID 1104).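 Note: score merges 667 nm emission intensity with spot signal to noise over triplicate slides.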 Conditions: EGFR binding, higher = more signal.
The target in test [8] is Follistatin-related protein 3 (Homo sapiens) (UniProt O95633). Kind of test: compounds binding follistatin-related protein 3 – biochemical, small-molecule microarray, 635 nm fluorescence, primary screen (AID 1105).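 Note: score merges emission near 667 nm and signal to noise per printed spot across three slides.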 Conditions: FSTL3 binding, higher = more signal.
The target in test [9] is Dickkopf-related protein 1 (Homo sapiens) (UniProt O94907). The experiment in a line: small molecules binding DKK1 protein – biochemical, small-molecule microarray, 635 nm fluorescence scan, primary screen (AID 1106).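 Note: score merges emission near 667 nm with signal to noise over three replicate slides.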 Conditions: higher = more signal.
Test [10] concerns Inhibin beta A chain (activin A). The experiment in a line: small molecules binding activin A – biochemical, small-molecule microarray, 635 nm fluorescence scan, primary screen (AID 1107).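 Note: mouse activin A protein probed at 4.33 µg/mL on printed slides; score merges bound-protein fluorescence near 667 nm with spot signal-to-noise.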 Conditions: INHBA, higher = more signal.
For test [11], the system named is Human papillomavirus type 1a protein E7 (residues 44-93). Kind of test: small molecules binding HPV E7 44-93 – biochemical, small-molecule microarray, residues 44-93, 635 nm fluorescence, primary screen (AID 1108).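 Note: E7 fragment applied at 1 µg/mL in TBST for 1 h at 4 C; score combines spot fluorescence with its signal to noise ratio.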 Conditions: fluorescence 635 nm, higher = more signal.
Test [12] in a line: hepatitis C replication reporter changes, two-sided – Huh7 cells, luciferase reporter, HCV replication inhibitor project, primary screen (AID 1109).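 Note: huh7 hepatoma cells harbouring a luciferase neomycin HCV replicon reporter; luciferase luminescence as measure of HCV replicon replication; test concentration not given here.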 The following applies: Huh7 HCV replicon luciferase reporter, 48 h; higher = more signal.
The target of test [13] is Left-right determination factor 2 (Homo sapiens) (UniProt O00292). The experiment in a line: small molecules binding LEFTY2 protein – biochemical, small-molecule microarray, 635 nm fluorescence scan, primary screen (AID 1110). Conditions: higher = more signal.
The target in test [14] is Calmodulin-1 (Homo sapiens) (UniProt P0DP23). Kind of test: small molecules binding calmodulin-1 with EGTA – biochemical, small-molecule microarray, Cy5-labelled CALM1, profiling panel (AID 1111).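 Note: labelled calmodulin applied in Tris saline Tween buffer holding calcium plus EGTA and DTT.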 Conditions: Cy5-CALM1 binding fluorescence, higher = more signal.
Test [15] shares this target. Kind of test: small molecules binding Ca-loaded calmodulin-1 – biochemical, small-molecule microarray, Cy5-labelled CALM1, plus calcium, artefact control for SMM control-protein annotation, profiling panel (AID 1112).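 Note: score merges spot fluorescence with signal to noise from triplicate slides.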 Conditions: Cy5-CALM1 binding fluorescence, higher = more signal.
The nature of test [16]: probe aWnt5a binding to arrayed compounds – biochemical, biotinylated probe, 635/667 nm fluorescence, primary screen (AID 1113).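 Note: score merges 667 nm fluorescence intensity with signal-to-noise per printed feature.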 The following applies: small-molecule microarray, higher = more signal.
Test [17] is described as follows: probe aShh binding to arrayed compounds – biochemical, biotinylated probe, 635/667 nm fluorescence, primary screen (AID 1114).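 Note: probe is biotin-labelled aShh protein from a stem cell growth factor screen; measures binding of labelled protein to compounds printed on the slide; score merges feature fluorescence at 667 nm with signal-to-noise.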 The following applies: small-molecule microarray, higher = more signal.
The nature of test [18]: probe aNog binding to arrayed compounds – biochemical, biotinylated probe, 635/667 nm fluorescence, primary screen (AID 1115).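 Note: probe is biotinylated aNog protein used at 0.15 µg/mL for 1 h at 4 C; z-score combines 667 nm fluorescence of each spot with its signal to noise.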 Conditions: small-molecule microarray, higher = more signal.
The target of test [19] is Torsin-1A-interacting protein 1 (Homo sapiens) (UniProt Q5JTV8). The experiment in a line: compound microarray binding of lysate hLAP1 – cell lysate, small-molecule microarray, COS7 lysate, 635/667 nm fluorescence, primary screen (AID 1116). The following applies: 635 nm fluorescence, higher = more signal.
Test [20] concerns the target Alpha-bungarotoxin (Bungarus multicinctus) (UniProt P60615). Kind of test: compounds binding labelled alpha-BTX control protein – biochemical, small-molecule microarray, Alexa647 label, 635/667 nm fluorescence, artefact control for SMM control protein annotation, profiling panel (AID 1117). The following applies: alpha-BTX-A647 binding fluorescence, higher = more signal.

“And” between values parts separate entries of the source, which are not always exact repeats. Equal values may be shown once. The source made the active and inactive calls.

Chain of Torsin-1A-interacting protein 1 (Homo sapiens) (Q5JTV8 whole entry, looked up): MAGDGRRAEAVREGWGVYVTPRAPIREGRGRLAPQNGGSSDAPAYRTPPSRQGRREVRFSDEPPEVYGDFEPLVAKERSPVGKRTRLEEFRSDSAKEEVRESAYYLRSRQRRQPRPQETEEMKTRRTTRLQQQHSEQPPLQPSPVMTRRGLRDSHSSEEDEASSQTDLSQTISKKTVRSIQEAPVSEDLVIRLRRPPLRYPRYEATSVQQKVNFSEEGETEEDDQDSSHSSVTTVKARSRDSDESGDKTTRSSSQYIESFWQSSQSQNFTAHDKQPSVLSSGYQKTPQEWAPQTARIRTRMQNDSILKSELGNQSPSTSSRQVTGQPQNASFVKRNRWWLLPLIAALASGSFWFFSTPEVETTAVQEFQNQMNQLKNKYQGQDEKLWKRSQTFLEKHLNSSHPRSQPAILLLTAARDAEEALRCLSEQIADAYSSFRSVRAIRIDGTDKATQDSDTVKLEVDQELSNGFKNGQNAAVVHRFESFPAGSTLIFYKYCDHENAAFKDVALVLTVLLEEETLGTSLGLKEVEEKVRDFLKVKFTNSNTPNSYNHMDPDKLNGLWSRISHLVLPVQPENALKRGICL
Chain of Dickkopf-related protein 1 (Homo sapiens) (O94907 whole entry, looked up): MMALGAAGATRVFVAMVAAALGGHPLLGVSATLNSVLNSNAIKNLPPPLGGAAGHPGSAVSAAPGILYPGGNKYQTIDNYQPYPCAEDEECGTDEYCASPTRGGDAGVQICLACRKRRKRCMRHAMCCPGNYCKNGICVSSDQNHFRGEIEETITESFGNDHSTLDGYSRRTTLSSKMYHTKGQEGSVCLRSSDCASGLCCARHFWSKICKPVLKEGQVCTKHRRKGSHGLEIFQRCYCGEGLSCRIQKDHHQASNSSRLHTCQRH
Chain of Follistatin-related protein 3 (Homo sapiens) (O95633 whole entry, looked up): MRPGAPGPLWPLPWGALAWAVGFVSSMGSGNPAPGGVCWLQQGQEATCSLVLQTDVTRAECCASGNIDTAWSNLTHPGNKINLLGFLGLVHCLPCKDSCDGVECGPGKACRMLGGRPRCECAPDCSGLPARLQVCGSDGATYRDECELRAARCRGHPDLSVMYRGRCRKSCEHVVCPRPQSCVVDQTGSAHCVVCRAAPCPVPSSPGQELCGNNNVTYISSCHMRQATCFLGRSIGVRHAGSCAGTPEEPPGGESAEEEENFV
Chain of Fibroblast growth factor 10 (Homo sapiens) (O15520 whole entry, looked up): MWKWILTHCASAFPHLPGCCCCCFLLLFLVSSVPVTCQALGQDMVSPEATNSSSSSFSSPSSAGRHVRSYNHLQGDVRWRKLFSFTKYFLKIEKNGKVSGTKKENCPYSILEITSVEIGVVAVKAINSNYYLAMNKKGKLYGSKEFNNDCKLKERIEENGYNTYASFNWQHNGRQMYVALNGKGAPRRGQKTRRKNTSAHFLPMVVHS
Chain of Left-right determination factor 2 (Homo sapiens) (O00292 whole entry, looked up): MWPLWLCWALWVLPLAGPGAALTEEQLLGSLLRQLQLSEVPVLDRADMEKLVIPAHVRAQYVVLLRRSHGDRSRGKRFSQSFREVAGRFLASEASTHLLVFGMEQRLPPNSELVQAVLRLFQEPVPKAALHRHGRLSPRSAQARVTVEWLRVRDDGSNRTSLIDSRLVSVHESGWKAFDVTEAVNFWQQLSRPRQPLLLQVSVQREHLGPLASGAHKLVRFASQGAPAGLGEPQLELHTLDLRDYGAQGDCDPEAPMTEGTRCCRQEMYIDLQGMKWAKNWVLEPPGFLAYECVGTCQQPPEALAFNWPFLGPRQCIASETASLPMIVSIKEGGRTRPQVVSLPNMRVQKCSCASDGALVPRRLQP
Chain of Epidermal growth factor receptor (Homo sapiens) (P00533 whole entry, looked up): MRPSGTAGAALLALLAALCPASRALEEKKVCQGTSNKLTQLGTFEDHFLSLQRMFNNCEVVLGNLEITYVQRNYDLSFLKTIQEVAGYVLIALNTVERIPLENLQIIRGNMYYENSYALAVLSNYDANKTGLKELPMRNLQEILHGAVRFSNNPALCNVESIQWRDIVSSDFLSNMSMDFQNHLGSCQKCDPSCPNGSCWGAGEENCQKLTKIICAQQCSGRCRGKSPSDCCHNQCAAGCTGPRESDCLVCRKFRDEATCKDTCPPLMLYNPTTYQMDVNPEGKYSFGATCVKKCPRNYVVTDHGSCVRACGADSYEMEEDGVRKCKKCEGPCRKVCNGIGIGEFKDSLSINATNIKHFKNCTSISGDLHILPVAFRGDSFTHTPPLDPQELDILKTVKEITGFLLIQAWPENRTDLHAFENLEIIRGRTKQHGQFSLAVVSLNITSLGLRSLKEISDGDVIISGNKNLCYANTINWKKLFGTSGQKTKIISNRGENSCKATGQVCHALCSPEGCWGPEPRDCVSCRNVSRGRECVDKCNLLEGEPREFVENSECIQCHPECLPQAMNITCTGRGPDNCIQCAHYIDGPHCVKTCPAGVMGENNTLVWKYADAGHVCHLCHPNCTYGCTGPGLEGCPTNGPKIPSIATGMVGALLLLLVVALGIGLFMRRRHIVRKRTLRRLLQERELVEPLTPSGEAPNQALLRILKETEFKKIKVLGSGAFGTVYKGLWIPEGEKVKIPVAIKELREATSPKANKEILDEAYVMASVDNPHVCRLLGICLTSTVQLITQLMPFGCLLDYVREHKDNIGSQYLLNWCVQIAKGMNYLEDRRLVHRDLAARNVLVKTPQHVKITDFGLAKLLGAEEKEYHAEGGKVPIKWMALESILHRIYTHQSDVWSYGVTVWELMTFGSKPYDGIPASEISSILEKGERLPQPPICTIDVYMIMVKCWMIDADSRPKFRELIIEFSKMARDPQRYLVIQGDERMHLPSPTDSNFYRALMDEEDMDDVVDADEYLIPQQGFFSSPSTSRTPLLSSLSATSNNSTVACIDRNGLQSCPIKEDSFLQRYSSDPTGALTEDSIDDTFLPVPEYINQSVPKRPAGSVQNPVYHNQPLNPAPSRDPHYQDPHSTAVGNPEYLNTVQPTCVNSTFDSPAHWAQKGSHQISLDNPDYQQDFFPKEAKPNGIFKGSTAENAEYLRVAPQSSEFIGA
Chain of Alpha-bungarotoxin (Bungarus multicinctus) (P60615 whole entry, looked up): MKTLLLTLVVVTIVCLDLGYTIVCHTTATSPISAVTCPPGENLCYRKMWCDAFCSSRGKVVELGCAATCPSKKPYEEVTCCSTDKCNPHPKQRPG

For `COC(=O)C1=C(C)N(Cc2ccccc2)C2=C(C(C)=O)[C@H](c3ccccc3)[C@@](O)(C(=O)OC)C(=O)N2[C@@H]1c1ccccc1`, the composite z-score in test [1] is 0.765 and -0.399; in [2] it was 0.156 and -0.547; in test [3], -0.535 and -0.652; in [5] it was 0.686 and 0.158; in test [6] it was 0.845 and -0.533; in test [7], 0.365 and 0.197. Also, the composite z-score in test [8] was 0.796 and 0.145; in test [9] it was 0.591 and -0.0346; in test [10], 0.174 and 1.21; in test [11], 0.895 and -1.59; in test [13] it was 0.64 and -0.705; in test [14] it was -0.271 and -0.503. The composite z-score in [15] is 0.004 and -0.587; in test [16], -0.0944 and 0.0102; in test [17], 0.151 and -0.0146; in [18] it was -0.205 and -0.342; in [19] it was -0.0984 and -0.136; in test [20], 0.538 and -0.436. In addition, the z-score was -0.694 (inactive) and -2.98 (inactive) in [4]; -0.396 and 0.347 in [12].
As for `COc1ccc(-c2ccc3c(n2)CCCN3CC(O)CN2CCCc3nc(-c4ccc(Br)cc4)ccc32)cc1` (stereo not given), the composite z-score in [1] was 1.01 and 0.727; in test [2], 0.507 and 0.293; in [3] it was 0.0498 and 0.803; in test [5], 0.829 and 0.6; in test [6], 0.682 and 0.382; in [7] it was 0.476 and 0.459. Also, the composite z-score in test [8] is 0.868 and 0.601; in test [9], 0.372 and 0.291; in [10], 1.33 and -1.05; in [11] it was 0.363 and -0.763; in test [13], 0.61 and 0.922; in [14], 0.347 and 0.413. Besides, the composite z-score in [15] was 0.116 and -0.108; in test [16], 0.0994 and -0.006; in [17], 0.896 and 0.233; in test [18] it was 0.202 and 0.309; in test [19], 0.498 and 0.282; in test [20] it was 2.04 and 1.76. For the same molecule, the z-score was 0.0317 (inactive) and -0.356 (inactive) in test [4]; -2.44 and -0.174 in test [12].
For `CC[C@@H]1C(Sc2ccccc2)C(C(=O)O)[C@H](c2ccc(C)cc2)N1S(=O)(=O)c1ccc(C)cc1` (stereo not given in full), the composite z-score was 1.68 and 1.07 in test [1]; 0.46 and -0.127 in [2]; 0.731 and 0.46 in test [3]; 0.617 and 0.881 in test [5]; 0.414 and 1.14 in test [6]; -0.233 and 0.267 in test [7]. Also, the composite z-score in test [8] was 0.437 and 0.874; in test [9], -0.72 and 0.0831; in [10], 0.653 and 0.302; in test [11], 1.1 and 1.34; in [13] it was -0.311 and 0.047; in test [14], 1.98 and 1.65. Further, the composite z-score in test [15] is 0.345 and 0.527; in [16], 0.138 and 0.155; in [17] it was 0.108 and 0.116; in test [18], 0.942 and 0.002; in [19], 1.06 and 1.19; in test [20] it was 0.836 and 1.14. The z-score in test [4] was -0.0623 (inactive) and -0.895 (inactive); in test [12], -0.17 and -0.556.
Turning to `COc1ccc(COC(=O)NN=C2C[C@@H](O)[C@@H](O)[C@@H]3[C@@H]4C(=O)N(C(C)(C)C)C(=O)[C@@H]4CC[C@H]23)cc1`, the composite z-score in test [1] is 0.871; in test [2], -0.325; in test [3], -0.25; in test [5] it was 0.589; in test [6] it was 0.241; in test [7], -0.0313. Also, the composite z-score in test [8] is 0.121; in test [9] it was -0.116; in test [10], -0.786; in [11] it was 1.01; in test [13], 0.0311; in test [14], -0.0989. In addition, the composite z-score in test [15] is -0.143; in [16] it was -0.1; in [17] it was 0.0469; in [18] it was -0.242; in [19], 0.677; in test [20], 0.7. Moreover, the z-score is -0.544 (inactive) in test [4] and -0.167 in test [12].
For `CCOC(=O)C[C@H]1[C@H](OC(=O)c2ccccc2-c2ccccc2)[C@@H](NC(=O)Cc2ccc(OC)cc2)c2cc(OCCCO)ccc2N1C(=O)c1ccc2ccccc2n1`, the composite z-score in [1] was 0.108 and 0.154; in [2], -0.114 and 0.575; in test [3] it was 0.0078 and 0.468; in test [5], 0.43 and 0.682; in test [6], 0.0554 and 0.185; in [7], 0.219 and -0.108. The composite z-score in test [8] is 0.0539 and 0.0407; in test [9], 0.404 and 0.209; in test [10], 0.773 and 0.105; in [11], 0.005 and 0.188; in [13], 0.417 and 0.0866; in test [14], 0.174 and 1.45. The composite z-score is 0.141 and 0.318 in test [15]; 0.0031 and 0.0512 in test [16]; -0.0681 and -0.0146 in [17]; 0.0926 and -0.111 in test [18]; 0.032 and 0.747 in test [19]; 0.572 and 0.924 in test [20]. Also, the z-score in [4] was -0.472 (inactive) and -0.891 (inactive); in test [12], -1.38 and -0.367.
